{
  "source": "ChEMBL document CHEMBL3988442",
  "about": "“University of Dundee, Small-Polar-MMV Screening Library” (2021)",
  "note": "About 1,200 (3.2%) of roughly 38,000 compounds showed an effect of 50% or more. The median lay at about -58%. Many of the other results were omitted from the sample, so strong results are more common in it than they were.",
  "data": [
    {"tested_on": "Plasmodium falciparum", "assay": "Calibr Malaria Delayed Death Assay SOP", "format": "functional, organism-based", "design": "scale not given: in the data most compounds retested in dose-response had high values", "conditions": "concentration 4.99e-06 (unit not given; other assays of the set use mol/L)", "units": {"Percent Effect": "%"}, "values": [
      {"smiles": "CC(O)CN1CCN(Cc2cccc(C#N)c2)CC1", "note": "(stereo not given)", "Percent Effect": 12.6},
      {"smiles": "COCCN(C)C[C@@H]1CN(C(=O)c2ccc(O)c(C)c2)C[C@@H]1CO", "Percent Effect": -85.42},
      {"smiles": "CC(C)[C@@H]1CN(Cc2ccsc2)C[C@H]1NS(=O)(=O)N(C)C", "Percent Effect": 65.02},
      {"smiles": "COc1cccc(CN2CCCCCC2c2cccs2)c1OC", "note": "(stereo not given)", "Percent Effect": -76.96},
      {"smiles": "CN1CCCN(c2nc(C3CCCC3)nc3c2cnn3C)CC1", "Percent Effect": -58.12},
      {"smiles": "COc1c(CNC2CCCOc3ccccc32)c(C)nn1C", "note": "(stereo not given)", "Percent Effect": -45.12},
      {"smiles": "CNS(=O)(=O)c1cccc(C(C)NCc2ccc(C)c(C)c2)c1", "note": "(stereo not given)", "Percent Effect": 61.29},
      {"smiles": "N#Cc1csc(CNCCOc2ccccc2)c1", "Percent Effect": -47.61},
      {"smiles": "Cc1ccc(S(=O)(=O)N2CCC(S(=O)(=O)c3nncn3C)CC2)cc1C", "Percent Effect": -38.79},
      {"smiles": "c1cnc(N2CCC3(COCc4cnc(N5CCOCC5)nc43)C2)nc1", "note": "(stereo not given)", "Percent Effect": -59.23},
      {"smiles": "COc1ccc(CN2CC[C@@H](O)[C@@H]2Cc2cnn(C)c2)cc1.O=C(O)C(F)(F)F", "Percent Effect": -130.2},
      {"smiles": "CN(C)c1ccc(CNC2(c3ccc(F)cc3)CCOCC2)cc1F", "Percent Effect": 25.79},
      {"smiles": "COCc1nnc(NC(=O)CN2C(=O)c3ccccc3NC2C(C)C)s1", "note": "(stereo not given)", "Percent Effect": -66.52},
      {"smiles": "Fc1ccc(CN2CCCC2Cn2cncn2)c2ncccc12", "note": "(stereo not given)", "Percent Effect": 10.61},
      {"smiles": "Cc1noc([C@@H]2CC[C@@H]3[C@@H](CCN3S(=O)(=O)c3ccccc3)O2)n1", "Percent Effect": -19.99},
      {"smiles": "COC(=O)[C@H](C)NC(=O)c1cnc(Cc2ccc(F)cc2)s1", "Percent Effect": -108.7},
      {"smiles": "Cc1ccc(-c2cccc(N3CCC(NC4CCOCC4)CC3)c2)cc1", "Percent Effect": -119.9},
      {"smiles": "CN(C)C(=O)CN1CCc2ncnc(C3CC3)c2CC1", "Percent Effect": -29.69},
      {"smiles": "CC(C)N(C)CC(=O)NCc1ccccc1N1CCN(C)CC1", "Percent Effect": 43.49},
      {"smiles": "O=C(CCO)N1CC[C@@H]2CN(C(=O)c3ccco3)CCO[C@@H]2C1", "Percent Effect": -32.06},
      {"smiles": "COc1ccc(N2CCN(C(=O)c3nc(Cl)sc3C(C)C)CC2)cc1", "Percent Effect": -116.1},
      {"smiles": "NC(=O)CN(CC(=O)NCc1cccc(Cl)c1)C1CCCC1", "Percent Effect": -61.22},
      {"smiles": "CCCc1nc(N2CCCC(CCOC)C2)c2cnn(C)c2n1", "note": "(stereo not given)", "Percent Effect": -84.44},
      {"smiles": "CC(C)N(C)[C@@H]1CCN(Cc2ccoc2)[C@H]1Cc1ccccc1", "Percent Effect": 9.124},
      {"smiles": "CC(C)(CNC(=O)C(C)(C)c1ccccc1F)C(N)=O", "Percent Effect": -90.26},
      {"smiles": "CCc1cnc(CN(C(C)=O)C2CCN(CCc3ccccn3)C2)o1", "note": "(stereo not given)", "Percent Effect": -120.8},
      {"smiles": "CCC(NCc1ccccc1)c1ccccc1OCC(=O)NC", "note": "(stereo not given)", "Percent Effect": 63.6},
      {"smiles": "COCCC(=O)N1CCC2(CCCN2Cc2ccccc2)C1", "note": "(stereo not given)", "Percent Effect": -58.21},
      {"smiles": "COc1cc2nc(C)n(CC(=O)NCCC(C)C)c(=O)c2cc1OC", "Percent Effect": -84.85},
      {"smiles": "Cc1cccc(C(=O)Nc2cccc3c2CCCC3)n1", "Percent Effect": -261.8}
    ]}
  ]
}
